# PubChem BioAssay AID1376 (SRMLSC, 2008)
# The whole screen tested about 220,000 compounds, of which about 530 (0.24%) were called active. For the sample, actives were picked, then their nearest neighbours and some compounds at random. Potency and affinity values are given separately. Unmarked numbers belong to inactive results. No stated cut-off is given here; in the data, active means inhibition above about 13%; inconclusive means no clear call, values can overlap the other calls; inactive means below that.
# Biological target: Bifunctional protein GlmU (Mycobacterium tuberculosis (strain ATCC 25618 / H37Rv)) (UniProt P9WMN3)
# Sequence (P9WMN3 whole entry, looked up): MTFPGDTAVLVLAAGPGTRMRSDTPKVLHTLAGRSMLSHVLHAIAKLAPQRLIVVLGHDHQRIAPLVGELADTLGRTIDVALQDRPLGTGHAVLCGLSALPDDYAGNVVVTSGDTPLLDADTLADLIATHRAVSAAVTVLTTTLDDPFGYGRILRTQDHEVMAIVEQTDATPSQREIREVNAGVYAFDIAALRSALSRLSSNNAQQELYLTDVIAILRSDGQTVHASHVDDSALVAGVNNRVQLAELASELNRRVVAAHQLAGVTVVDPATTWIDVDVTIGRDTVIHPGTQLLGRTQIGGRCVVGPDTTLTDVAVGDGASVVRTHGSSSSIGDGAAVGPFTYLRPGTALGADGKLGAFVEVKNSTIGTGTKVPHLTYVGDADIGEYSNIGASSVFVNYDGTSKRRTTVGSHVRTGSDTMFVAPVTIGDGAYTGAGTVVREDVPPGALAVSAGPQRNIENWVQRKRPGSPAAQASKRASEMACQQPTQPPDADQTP
# Assay: inhibition of mycobacterial GlmU enzyme – biochemical, glucosamine-1-phosphate acetyltransferase (AID 1376);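 further: 0% = complete reaction with vehicle and 100% = reaction without substrate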
# Conditions: M. tuberculosis GlmU acetyltransferase enzyme assay; hits give high values;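 tested at 30 µM in the primary screen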
row,SMILES,inhibition
1,Cc1ccccc1NC(=S)N(CCN(C)C)C(C)c1ccco1 (stereo not drawn),-1.1%
2,O=C(O)c1ccc(COc2ccccc2/C=C2/NC(=O)N(c3cccc(Cl)c3)C2=O)cc1,-4.52%
3,CC1=Nc2ccccc2/C1=C/c1c(N)n2c(S(=O)(=O)C(C)C)nsc2nc1=O,6.27%
4,O=c1c(C(c2ccccc2)c2c(O)nc3n(c2=O)CCS3)c(O)nc2n1CCS2,3.94%
5,O=C(O)C(Cc1cc(Cl)ccc1Cl)Sc1nc2ccccc2[nH]1 (stereo not drawn),-6.33%
6,COc1ccc(C(=O)Cn2c(=N)n(C)c3ccccc32)cc1,-4.4%
7,C=CCNC(=O)NS(=O)(=O)c1ccc(C)cc1,1.33%
8,COCCNC(=O)COC(=O)c1[nH]c(C)c(C(C)=O)c1C,-0.47%
9,c1ccc(CNc2ncnc3c2ncn3C2CCCCO2)cc1 (stereo not drawn),-1.2%
10,CCn1c(-c2ccc(N(C)C)cc2)nc2ccccc21,13.3% (active)
11,O=C(CSc1nnc(-c2cccs2)n1-c1ccccc1)NCc1ccc2c(c1)OCO2,4.61%
12,Cc1c(F)cccc1NS(=O)(=O)c1ccc2c(c1)NC(=O)CO2,-2.89%
13,C=CCNC(=O)C1CC1(c1ccccc1)c1ccccc1 (stereo not drawn),4.25%
14,COc1ccc(-n2c3c(cc(C(=O)N4CCC(C)CC4)c2=O)C(=O)CC(C)(C)C3)cc1,0.29%
15,CCOC(=O)C1=C(C)N(c2ccccc2)C(=O)C1,3.44%
16,COc1ccc(C=C2C(=O)c3ccccc3C2=O)cc1O,9.53%
17,CCc1ccccc1Nc1nc(N)nc(COC(=O)c2cccn2C)n1,13.1% (active)
18,CCCNC(=O)c1cc(-c2ccc(OC)cc2)n(CCCOC)c1C,4.42%
19,Cc1cc(C(=O)Nc2ccc(C)c(S(=O)(=O)N3CCOCC3)c2)c(C)o1,-1.51%
20,Cc1ccc(NC(=O)CC2COc3ccccc3O2)cc1 (stereo not drawn),-0.6%
21,N#Cc1c2c(c(NCCCN3CCOCC3)n3c1nc1ccccc13)CCC2,13.8% (active)
22,COc1ccc(C(C(=O)NC2CCCC2)N(CC2CCCO2)C(=O)Cn2nnc(-c3ccc(C)o3)n2)cc1 (stereo not drawn),0.08%
23,N/C(=N\S(=O)(=O)c1cc(C(F)(F)F)cc(C(F)(F)F)c1)c1cccs1,13.9% (active)
24,Cn1c(SCC(=O)N/N=C/C=C/c2ccco2)nc2ccccc21,13% (active)
25,CSc1ccccc1NC(=O)Nc1ccc(Cl)cc1,1.07%

row,SMILES,inhibition
1,O=C1NN(c2ccccc2)C(=O)/C1=C\c1ccc(-c2cc([N+](=O)[O-])ccc2O)o1,9.4%
2,O=C(NC1CCCCC1)c1cc(Cl)nc2ccccc12,1.21%
3,CC1CCN(C(c2nnnn2CCc2ccccc2)C(C)C)CC1 (stereo not drawn),2.28%
4,Fc1ccc(OCc2nc3ccccc3s2)cc1,0.65%
5,O=c1/c(=C\c2ccc(O)cc2)sc2nc(-c3ccccc3)c(-c3ccccc3)n12,-5.24%
6,O=C(O)c1cc(O)c2c(c1)C(=O)c1cccc(O)c1C2=O,0.69%
7,O=C(CCN1CCN(c2ccccc2)CC1)Nc1ccc(Cl)cc1,7.38%
8,C=CCOc1c(CNc2cccc(C(=O)O)c2)cccc1OC,-2.58%
9,CN(C(=O)CCc1nnc(Cc2ccc(-c3ccccc3)cc2)o1)C1CCOCC1,2.22%
10,COC(=O)N1CCN(CCc2ccccc2)CC1,0.78%
11,CC(C)C1Oc2cc3oc(=O)ccc3cc2C1=O (stereo not drawn),0.4%
12,O=C(CN1C(=O)S/C(=C\c2ccccc2)C1=O)NNC(=O)c1ccccc1O,6.78%
13,Cc1ccc(Sc2cc(C(F)(F)F)nc(N(C)C)n2)cc1,-0.68%
14,N=C1/C(=C\c2ccc(SCc3ccco3)o2)C(=O)N=C2SC=NN12,8.44%
15,Cc1nn(CCCC(=O)Nc2sc3c(c2C#N)CCC3)c(C)c1[N+](=O)[O-],-0.77%
16,CCOc1cc(/C=C2/SC(=S)NC2=O)ccc1OC(=O)c1ccco1,1.76%
17,CCc1ccccc1NC(=O)c1cccc(NC(=O)/C=C/c2ccco2)c1,-2.87%
18,COC(=O)Cc1ccc(NC(=S)NCCO)cc1,-2%
19,CCC(=O)N/C(=N/c1nc(C)cc(C)n1)Nc1ccc(OC)cc1,7.87%
20,Nc1ccc(S(=O)(=O)N2CCCC2)cc1Cl,0.44%
21,Cc1[nH]n(-c2ccccc2)c(=O)c1CCO,-5.63%
22,CCCC1=NN2C(=N)/C(=C\c3ccc(SCc4ccco4)o3)C(=O)N=C2S1,30.6%
23,N#Cc1cccc(N=c2ssnc2Cl)c1,-3.05%
24,CCc1ccc(-n2c(SCC(=O)N3CCC(C(=O)O)CC3)nnc2-c2ccncc2)cc1,14.8% (active)
25,CC(c1ccccc1)C1CC(=O)N(c2ccc(C(=O)O)cc2)C1=O (stereo not drawn),-1.47%

row,SMILES,inhibition
1,N#CCCn1cc(C(=O)Nc2ccccc2Br)c(-c2cc3ccccc3o2)n1,-0.21%
2,O=C(Cc1ccc([N+](=O)[O-])cc1)NCc1ccc2c(c1)OCO2,-3.22%
3,COc1ccc(COc2ccccc2C(N)=O)cc1F,3.33%
4,Cc1cc(N2CCN(Cc3nc(-c4ccc(F)cc4)oc3C)CC2)cc(C)n1,-0.06%
5,NC(=O)[C@@H]1CC2(CC(c3cccc(NC(=O)COc4ccc(Cl)cc4)c3)=NO2)CN1C(=O)COc1ccc(Cl)cc1 (stereo partly drawn),3.68%
6,Cc1nc2cc(NC(=O)NCc3ccc4c(c3)OCO4)ccc2o1,0.01%
7,CCCc1ccc(C(=O)NNC(=O)c2ccc(Br)cc2)cc1,1.63%
8,CCn1c2ccccc2c2cc(NC(=O)CSc3nnc(-c4cccc(OC)c4)n3N)ccc21,14.2% (active)
9,CC1(C(=O)OCC(=O)Nc2ccc(C(N)=O)cc2)CC1(Cl)Cl (stereo not drawn),-0.58%
10,O=C(Nc1ccccc1Br)C1CCN(C(=O)Cc2ccccc2)CC1,-6.58%
11,CCn1c(Cc2ccccc2)nnc1SCc1cccc(C(=O)O)c1,1.34%
12,O=[N+]([O-])c1ccc(NCc2ccccc2)c2nonc12,0.67%
13,Cc1cc(C)c(Nc2cc(S(=O)(=O)O)c(N)c3c2C(=O)c2ccccc2C3=O)c(C)c1,17.5% (active)
14,CC1=NOC(=O)/C1=C\c1ccc(-c2ccc(Cl)c(C(=O)O)c2)o1,19.4%
15,C/C(=N\O)c1cc(Cl)cc(Cl)c1O,-5.49%
16,Cc1ccccc1/C=N/NC(=O)Cc1ccc(Cl)cc1,0.8%
17,Cc1ccc(C(=O)C(OC(=O)CCC(=O)Nc2cccc(C)c2)c2ccccc2)cc1 (stereo not drawn),14.9% (active)
18,Nc1c(C(=O)Nc2nc3ccccc3s2)sc2nc(-c3cccs3)ccc12,-1.14%
19,COc1cccc(C(=O)O/N=C(\N)c2ccc([N+](=O)[O-])cc2)c1,-5.75%
20,CC(C)c1cc(NCC2CCCO2)n2c(nc3ccccc32)c1C#N (stereo not drawn),5.33%
21,Cc1sc2nc(SCc3ccccc3)n(Cc3ccco3)c(=O)c2c1C,-1.04%
22,CSc1cccc(NC(=O)C2CCCN2S(=O)(=O)c2ccc(Br)s2)c1 (stereo not drawn),7.56%
23,CCOC(=O)CSc1nc(C)c(C(C)=O)cc1C(N)=O,1.16%
24,CC(C)CCNc1nnnc2c1sc1nc(N3CCOCC3)c3c(c12)CC(C)(C)SC3,2.31%
25,O=c1[nH]c(/C=C/c2cccnc2)c([N+](=O)[O-])c(=O)[nH]1,-1.57%

row,SMILES,inhibition
1,COc1cc(/C=C(\C#N)C(=O)NCC2CCCO2)ccc1OCC(=O)O (stereo not drawn),-0.12%
2,CC12CCC(C(=O)NCCc3ccccc3)(OC1=O)C2(C)C (stereo not drawn),0.84%
3,COc1ccc(OC)c(-c2c3cc(O)c(=O)cc-3oc3cc(O)c(O)cc23)c1,14.7% (active)
4,Cc1cc(OCCCC(=O)NC2=NCCS2)ccc1Cl,-5.02%
5,CCOc1ncccc1C(=O)N1CCN(C(c2ccccc2)c2ccccc2)CC1,7.04%
6,Cc1ccc(C)n1-c1ccc(C(=O)O)cc1,11.1%
7,Cc1ccc(NC(=O)CN2C(=O)N/C(=C/c3cc(C)n(-c4ccc(C(=O)O)cc4)c3C)C2=O)cc1,8.1%
8,N=C1/C(=C/c2cccn2CCOc2ccccc2)C(=O)N=C2SC=C(c3ccccc3)N12,2.69%
9,Cc1ccc(-c2ccccc2)n1-c1cccc(C(=O)O)c1,5.34%
10,Nc1nc(SCC(=O)NCc2ccccc2)n[nH]1,0.23%
11,O=C(COC(=O)c1c[nH]c(=O)[nH]c1=O)NCc1ccccc1,13.3% (active)
12,Cc1ccc(N2C(=O)c3ccccc3C2C(=O)c2cc(C)ccc2O)cc1 (stereo not drawn),-7.05%
13,C=CCOc1ccc(C2C(C(=O)c3cccs3)=C(O)C(=O)N2c2nnc(C)s2)cc1 (stereo not drawn),15% (active)
14,CNS(=O)(=O)c1cccc(C(=O)OCC(=O)Nc2ccc(N3CCCCC3)cc2)c1,-3.94%
15,CCCCNC(=O)Nc1nc2ccccc2s1,5.87%
16,O=C(O)c1cccc(Cn2c(Cl)c(/C=N/NC(=O)c3ccccc3)sc2=O)c1,1.79%
17,COc1ccc(S(=O)(=O)NC2CC(C)(C)NC(C)(C)C2)c(C)c1C,13.6% (active)
18,Cc1cc2c(o1)CC(C)(C)CC2=O,1.91%
19,COc1cc2c(cc1OC)C(SC)=NC(C)(C)C2,8.72%
20,O=C(OCC1O[C@@H](OC(=O)c2cc(O)c(O)c(O)c2)[C@@H](OC(=O)c2cc(O)c(O)c(O)c2)[C@@H](OC(=O)c2cc(O)c(O)c(O)c2)[C@@H]1OC(=O)c1cc(O)c(O)c(O)c1)c1cc(O)c(O)c(O)c1 (stereo partly drawn),7.78%
21,COc1cc(/C=N/NC(=O)c2cccc([N+](=O)[O-])c2)ccc1OCc1ccccc1,1.61%
22,O=C(NCc1ccc(C(=O)N2CCC3(CC2)OCCO3)cc1)c1cccc(Br)c1,1.96%
23,Cc1cc(C)c2c(=O)n(CC(=O)Nc3ccc(Br)c(C)c3)sc2n1,-1.95%
